Screening results deposited in PubChem BioAssay by several laboratories.
APOBEC3G inh: blocks human APOBEC3G single-stranded DNA deamination | Q9HC16 | recombinant A3G, ssDNA deamination FAM/TAMRA fluorescence | inhibition, % at 20 µM | 330,000 compounds, 0.28% hits;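 active = inhibition of at least 40% at 20 µM, with no more than 30% in the related APOBEC3A deaminase screen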
Target sequence (Q9HC16 whole entry, looked up): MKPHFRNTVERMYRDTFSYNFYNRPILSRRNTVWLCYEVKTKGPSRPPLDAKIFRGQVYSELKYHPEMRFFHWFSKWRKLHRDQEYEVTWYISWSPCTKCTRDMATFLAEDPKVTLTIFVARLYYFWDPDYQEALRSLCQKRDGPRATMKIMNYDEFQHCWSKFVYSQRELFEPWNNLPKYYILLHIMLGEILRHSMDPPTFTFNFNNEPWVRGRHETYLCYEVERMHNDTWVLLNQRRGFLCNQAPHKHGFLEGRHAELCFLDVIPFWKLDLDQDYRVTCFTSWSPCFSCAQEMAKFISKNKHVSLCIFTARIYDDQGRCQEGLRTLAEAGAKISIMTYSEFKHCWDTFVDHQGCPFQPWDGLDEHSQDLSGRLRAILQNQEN
GRK2 inh: blocks RNA aptamer binding to human GRK2; inhibition of aptamer binding, % at 10 µM; 330,000 compounds, 0.59% hits; P25098; AID 488847; bead flow cytometry, FAM-aptamer displacement from GRK2;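 active = inhibition of aptamer binding above 40%, roughly 3 SD of noise, on plates passing a quality check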;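 also: median bead fluorescence of bound FAM aptamer so fluorescent compounds give negative values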
A3A deaminase: blocks human APOBEC3A ssDNA deamination; P31941; recombinant A3A, FAM/TAMRA ssDNA deamination fluorescence; inhibition, % at 20 µM; 330,000 compounds, 0.41% hits;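 active = at least 40% inhibition at 20 µM here, with at most 30% in a related deaminase screen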
Target sequence (P31941 whole entry, looked up): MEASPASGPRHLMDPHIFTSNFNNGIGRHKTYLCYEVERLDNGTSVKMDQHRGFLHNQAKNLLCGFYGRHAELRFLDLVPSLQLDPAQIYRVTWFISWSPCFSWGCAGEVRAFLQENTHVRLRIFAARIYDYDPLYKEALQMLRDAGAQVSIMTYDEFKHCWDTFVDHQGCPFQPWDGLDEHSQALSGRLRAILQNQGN
VLA-4 inh: inhibition in a human VLA-4 binding assay; P13612; VLA-4 expressing cells, ligand binding flow cytometry; inhibition, % (about 7 µM as worked out from the volumes in the protocol); 330,000 compounds, 0.2% hits; AID 2557; in the data active = inhibition above about 50%
A3A conf: APOBEC3A (human) deaminase inhibition, confirmed; shares compounds with A3A deaminase; recombinant A3A, ssDNA deaminase UDG fluorescence assay; inhibition, % at 20 µM; 1,400 compounds, 63% hits; AID 493151;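 active = inhibition reaching a set limit, 80% of the first screen's cutoff, at 20 µM in any replicate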
UDG A3A counter: inhibits UDG, flagging false APOBEC3A inhibitors; shares compounds with A3A deaminase; UDG counterscreen, FAM/TAMRA uracil oligo fluorescence; inhibition, % at 20 µM; 1,000 tested, under 10 active; call rule not given here
Large screens that a line does not name were inactive (follow-up assays come after a bar, where shown). Sampled rows, rich in hits. Any-hit rate of the full collection: about 1.4%.

Cc1ccccc1N=C1NC(=O)/C(=C/c2cccn2-c2cccc(C(=O)O)c2)S1	A3A deaminase 50 (no result: GRK2 inh, VLA-4 inh) | A3A conf 43 | UDG A3A counter inactive
COc1cccc(CNCCNC(=O)c2nonc2N)c1	none
CCOC(=O)c1[nH]ncc1CN1CCc2ccc(NC(=O)C3CCCO3)cc2C1 (stereo not drawn)	A3A deaminase 54 | A3A conf inactive | UDG A3A counter inactive
Cn1cnnc1Sc1ccc(/C=C/C(=O)c2ccc(O)cc2)cc1[N+](=O)[O-]	none
CCc1n(CC(O)COC2CCCCC2)c2ccccc2[n+]1C (stereo not drawn)	A3A deaminase 67 | A3A conf 71 | UDG A3A counter inactive
COC(=O)c1cc(Cl)c(NC(=O)c2cc3ccccc3o2)cc1OC	none
CCc1sc(C(=O)N2CCc3ccccc32)cc1C	none
O=C(O)C1CC=CCC1C(=O)NCc1ccccc1 (stereo not drawn)	none
COCC(=O)N(Cc1cc2cc(C)ccc2[nH]c1=O)c1ccccc1	none
CCCc1n(CC)c2ccccc2[n+]1CC(O)COC1CCCCC1 (stereo not drawn)	A3A deaminase 89 | A3A conf 75 | UDG A3A counter inactive
CCCCCCCC[n+]1c(C)n(-c2ccccc2)c2ccc(NC(C)=O)cc21	A3A deaminase 42 | A3A conf 70 | UDG A3A counter inactive
O=C(CSc1nnnn1-c1ccccc1)N1CCc2ccccc21	A3A deaminase 41 | A3A conf 62 | UDG A3A counter inactive
CC1CC(OCC(O)CN2CCN(Cc3ccccc3)CC2)CC(C)(C)C1 (stereo not drawn)	none
CCN(CC(=O)Nc1ccc(OC)cc1)C(=O)c1cc(-c2cccs2)nn1-c1ccccc1	A3A deaminase 78 | A3A conf inactive | UDG A3A counter inactive
Cc1ccc(CN2CCN(Cc3ccc(OC(C)C)cc3)CC2CCO)o1 (stereo not drawn)	none
Cc1ccc(O)c(NC(=O)c2cc([N+](=O)[O-])ccc2Cl)c1	none
CN(CC(=O)Nc1ccc(N2CCOCC2)cc1)CC(=O)Nc1ccc([N+](=O)[O-])cc1Br	none
COc1cc(C(=O)N/C(=C\c2cn(C)c3ccccc23)C(=O)N2CCN(C)CC2)cc(OC)c1OC	none (no result: GRK2 inh, VLA-4 inh)
COC(=O)c1ccc(-c2sc3nc(N4CCOCC4)c4c(c3c2N)CCCC4)o1	none
Cc1n(CC(O)COCc2ccccc2)c2ccccc2[n+]1C (stereo not drawn)	A3A deaminase 59 | A3A conf 71 | UDG A3A counter inactive
Cc1cc(NC(=O)CCCN2C(=O)/C(=C/c3cccs3)SC2=S)no1	none
O=C1c2ccccc2C(=O)c2c(Nc3ccc(CCO)cc3)ccc(O)c21	none
O=C(OCC(=O)N1CCC(Cc2ccccc2)CC1)c1cncc(Br)c1	none
O=c1cccc2n1Cc1cc3ccccc3nc1-2	A3A deaminase 49 | A3A conf inactive
Cc1nnc(NC(=O)c2ccc(Br)cc2)s1	none
CC(=O)c1cnc2c(-c3cccc(Br)c3)cnn2c1C	none
CCC(C)Sc1nnc(Cc2cc(=O)[nH]c(=O)[nH]2)n1-c1ccc(OC)cc1 (stereo not drawn)	A3A deaminase 63 | A3A conf inactive | UDG A3A counter inactive
COc1ccc(CC(=O)NNC(=O)c2ccccn2)cc1	A3A deaminase 46 | A3A conf inactive
O=C1OC(c2ccccc2)c2ccccc21 (stereo not drawn)	none
CCOc1ccc(NC(=O)CC2C(=O)N(c3ccccc3)C(=O)N2CCc2cccs2)cc1 (stereo not drawn)	A3A deaminase 72 (no result: GRK2 inh) | A3A conf inactive | UDG A3A counter inactive
N#C/C(=C\c1c(N2CCCCCC2)nc2ccccn2c1=O)C(=O)NC1CCS(=O)(=O)C1 (stereo not drawn)	A3A deaminase 44 | A3A conf inactive | UDG A3A counter inactive
CCCCn1nc(NC(=O)COC)c2cc3ccc(C)cc3nc21	A3A deaminase 47 | A3A conf 67 | UDG A3A counter inactive
NC(=O)C[n+]1cccc2ccccc21	A3A deaminase 43 | A3A conf 59 | UDG A3A counter inactive
Cc1nc2nc(C)n(-c3ccccc3)c2s1	none | A3A conf 47 | UDG A3A counter inactive
C=C(C)Cn1c(CNC(C)=O)nc2ccccc21	none
COn1cnnc1-c1ccccc1	A3A deaminase 47 | A3A conf inactive
Cc1ccsc1/C=N/n1c(-c2ccccc2)n[nH]c1=S	none
COc1ccc(-c2nnc(SCC(=O)Nc3ccc(C)cc3)n2C)cc1	none
CC(C)c1ccc(N(C)C(=O)Cc2c(C(=O)O)n(C)c3ccccc23)cc1	none
CS(=O)(=O)c1ccc(-c2nnn(CC(N)=O)n2)cc1	A3A deaminase 50 | A3A conf inactive
COc1ccc(-c2nnc(SCC(=O)NC(=O)Cc3ccccc3)n2C)cc1	A3A deaminase 43 | A3A conf inactive
Cc1nn(-c2nc3ccccc3n2Cc2ccccc2)c2c1C(=O)CC(C)(C)C2	none
COC(=O)[C@]1(C)N[C@H](CN(C)C(=O)c2ccc(C(C)(C)C)cc2)[C@@H]2C(=O)N(Cc3ccccc3)C(=O)[C@@H]21	none
O=C(CCNS(=O)(=O)c1ccc2nsnc2c1)N1CCN(c2ccncc2)CC1	A3A deaminase 64 | A3A conf inactive | UDG A3A counter inactive
O=C(COC(=O)c1ccc(S(=O)(=O)N2CCCC2)cc1)Nc1cccc(Br)c1	none
Cn1c(SCC(=O)NC(C)(C)C)nnc1-c1cccc(NC(=O)c2ccccc2F)c1	A3A deaminase 45 | A3A conf inactive
CC1CCN(CCOCCOc2ccccc2-c2ccccc2)CC1	none
CCn1c(C)[n+](CC(O)COCC2CC=CCC2)c2ccccc21 (stereo not drawn)	A3A deaminase 66 | A3A conf 75 | UDG A3A counter inactive
CCCCc1ccc(NC(=O)Nc2c(C)n(C)n(-c3ccccc3)c2=O)cc1	A3A deaminase 62 | A3A conf inactive | UDG A3A counter inactive
CCCn1nc(NC(=O)COC)c2cc3cc(C)ccc3nc21	A3A deaminase 53 | A3A conf 58 | UDG A3A counter inactive
CCSCc1nnc(SCC(=O)Nc2ccc(OC)cc2)n1C	A3A deaminase 56 | A3A conf 63 | UDG A3A counter inactive
CCn1nc(NC(=O)COC)c2cc3cc(C)ccc3nc21	A3A deaminase 45 | A3A conf 59 | UDG A3A counter inactive
CC1=NN(c2ccccc2)C(=O)/C1=C/C=C/C=C/N(C)C	none
CCn1c(SCC(=O)N2CCc3ccccc32)nnc1-c1ccncc1	A3A deaminase 49 | A3A conf inactive
NC(=O)c1c(NC(=O)CSc2nnc(-c3ccco3)n2-c2ccccc2)sc2c1CCC2	A3A deaminase 41 | A3A conf 46 | UDG A3A counter inactive
Cn1c(SCC(=O)Nc2ccc3c(c2)oc2ccccc23)nnc1-c1ccccc1	A3A deaminase 46 | A3A conf 60 | UDG A3A counter inactive
CCc1n(CC(O)COCC2CC=CCC2)c2ccccc2[n+]1C (stereo not drawn)	A3A deaminase 62 | A3A conf 70 | UDG A3A counter inactive
